Results on 19 molecules are retold here after PubChem BioAssay (NCATS).

Test [1] can be described thus: P-glycoprotein substrates identified in KB-8-5-11 adenocarcinoma cell line, qHTS therapeutic library screen (AID 1346987). Note: series mostly up to about 44 µM; % is set by controls: 0 for no effect and ±100 for the full control effect; nearly all actives have a fitted effect of over 65% in size. An outline of the steps:
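Compounds are pinned in dose-response onto KB-8-5-11 cells (500 cells/well, colchicine-free medium) and left 72 h at 37 degree C. CellTiter-Glo luminescence then yields AC50 values.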

The nature of test [2]: NS1 protein of Zika virus - qHTS assay to identify small molecule inhibitors in human HEK 293 cells (AID 1347053).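 Note: series mostly up to about 46 µM; plate controls were infected untreated cells for no effect and uninfected cells for full effect; nearly all actives have a fitted effect of over 55% in size.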 An outline of the steps: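 Read-out is a two-antibody TR-FRET for ZIKV NS1, normalized between uninfected cells and infected cells. Compound added 1 h before MR766 infection at MOI 0.5; human HEK 293 cells incubated 24 h, 37 C.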
In general terms: Quantitative high-throughput screening tests each substance at several concentrations.

A short description of test [3]: qHTS of pediatric cancer cell lines to identify multiple opportunities for drug repurposing: Primary screen for TC32 cells (AID 1347089). For activity change, negative = cytotoxic: % is set by controls: 0 for no effect and ±100 for the full control effect. Note: nearly all actives have a fitted effect of over 60% in size. Note: potency is the fitted concentration of half-maximal effect. The essentials:
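Measured quantity: luminescence from CellTiter-Glo, reflecting metabolically active TC32 cells following 48 h of compound. Curves came straight from multi-point titrations, with 8 or 11 points in primary and 11 in confirmatory screening.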

Test [4] can be described thus: qHTS of pediatric cancer cell lines to identify multiple opportunities for drug repurposing: Primary screen for DAOY cells (AID 1347090).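 Note: series mostly up to about 46 µM; plate controls were DMSO for no effect and bortezomib for full effect; nearly all actives have a fitted effect of over 55% in size.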 An outline of the steps:
(§1)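 Cell viability, CellTiter-Glo luminescence; 500-1,000 cells/well, 8- or 11-point titration, 48 h compound exposure at 37 degrees C, 5% CO2. Controls: DMSO neutral, bortezomib 2.3 µM final as positive.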

A short description of test [5]: qHTS of pediatric cancer cell lines to identify multiple opportunities for drug repurposing: Primary screen for SJ-GBM2 cells (AID 1347091).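 Note: plate controls were DMSO neutral control for no effect and bortezomib for full effect.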 The essentials: as §1
Test [6] is described as follows: qHTS of pediatric cancer cell lines to identify multiple opportunities for drug repurposing: Primary screen for A673 cells (AID 1347092). For activity change, negative = cytotoxic: % is set by controls: 0 for no effect and ±100 for the full control effect. Note: nearly all actives have a fitted effect of over 45% in size. Note: potency is the fitted concentration of half-maximal effect. The essentials:
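Cells are plated, rested 5 h, dosed by pintool, incubated 48 h, then lysed with CellTiter-Glo and read by luminescence. DMSO is the neutral control; bortezomib at 2.3 uM final is the positive control.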

Test [7] can be described thus: qHTS of pediatric cancer cell lines to identify multiple opportunities for drug repurposing: Primary screen for BT-37 cells (AID 1347094).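 For activity change, negative = cytotoxic: series mostly up to about 57 µM; plate controls were DMSO for no effect and bortezomib for full effect.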 Note: potency is the fitted concentration of half-maximal effect. The essentials:
(§2)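 500-1,000 cells/well; 5 h pre-incubation 37 °C/5% CO2; compound pinned; 48 h; CellTiter-Glo, 15 min RT; luminescence. MIPE 11-pt from 0.78 nM, NPC 8-pt from 0.59 nM final. Bortezomib 2.3 µM final as positive control.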

The nature of test [8]: qHTS of pediatric cancer cell lines to identify multiple opportunities for drug repurposing: Primary screen for NB-EBc1 cells (AID 1347095).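 Note: plate controls were DMSO neutral control for no effect and bortezomib for full effect.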 An outline of the steps: as §2
The nature of test [9]: qHTS of pediatric cancer cell lines to identify multiple opportunities for drug repurposing: Primary screen for U-2 OS cells (AID 1347096).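 Note: plate controls were DMSO wells for no effect and bortezomib positive control wells for full effect; nearly all actives have a fitted effect of over 50% in size.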 The essentials:
(§3)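 Cells (500-1,000/well) rested 5 h, then received compounds for 48 h; metabolically active cells were measured by CellTiter-Glo luminescence. Final concentrations spanned up to 46 µM (MIPE, 11-point) or 0.59 nM-46 µM (NPC, 8-point) in primary screens, 11-point in follow-ups.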

Test [10] in a line: qHTS of pediatric cancer cell lines to identify multiple opportunities for drug repurposing: Primary screen for Saos-2 cells (AID 1347097). For activity change, negative = cytotoxic: % is set by controls: 0 for no effect and ±100 for the full control effect. Note: nearly all actives have a fitted effect of over 40% in size. Note: potency is the fitted concentration of half-maximal effect. The essentials: as §2
The nature of test [11]: qHTS of pediatric cancer cell lines to identify multiple opportunities for drug repurposing: Primary screen for NB1643 cells (AID 1347099).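 For activity change, negative = cytotoxic: plate controls were DMSO neutral control for no effect and bortezomib positive control for full effect.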 Note: nearly all actives have a fitted effect of over 50% in size. Note: potency is the fitted concentration of half-maximal effect. The essentials: as §2
Test [12] can be described thus: qHTS of pediatric cancer cell lines to identify multiple opportunities for drug repurposing: Primary screen for LAN-5 cells (AID 1347100).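 Note: plate controls were DMSO neutral control for no effect and bortezomib positive control for full effect.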 An outline of the steps:
as §3

Test [13] is described as follows: qHTS of pediatric cancer cell lines to identify multiple opportunities for drug repurposing: Primary screen for SK-N-MC cells (AID 1347093).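 For activity change, negative = cytotoxic: series mostly up to about 46 µM; plate controls were DMSO neutral control for no effect and bortezomib for full effect.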 Note: potency is the fitted concentration of half-maximal effect. The essentials:
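Metabolically active cells were quantified by ATP-dependent luminescence (CellTiter-Glo, 15 min at room temperature) following 48 h treatment. Cells had been plated at 500-1,000 per well and settled for 5 h beforehand.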

The nature of test [14]: qHTS of pediatric cancer cell lines to identify multiple opportunities for drug repurposing: Primary screen for SK-N-SH cells (AID 1347098). Note: % is set by controls: 0 for no effect and ±100 for the full control effect; nearly all actives have a fitted effect of over 65% in size. An outline of the steps: as §3

Results filed as inconclusive are left out. Unmarked numbers belong to inactive results. The source made the active and inactive calls. Calls come from the whole dose curve; as a rule, active = well fitted curve in the direction sought with a large enough effect; inconclusive = small, poorly fitted or top-dose-only effect, or another doubt; inactive = no such curve, though single readings can be large; an effect the other way counts as inactive or inconclusive.

Consider `CCOC(=O)c1ccc(O)cc1`, for which the Potency entry in test [1], in test [2], in [3], in [4], in test [5] and in [6] was “inactive” throughout. Further, the Potency entry in test [7], in test [8], in test [9], in test [10], in test [11] and in test [12] was “inactive” each time.

With `O=C(O)c1ccccc1O`, the Potency result in [1], in test [2], in [3], in test [4], in test [5] and in [13] was “inactive” in each case. Also, the Potency entry in test [7], in [8], in test [9], in [10], in test [14] and in [11] was “inactive” each time. Moreover, in [12], the Potency result is “inactive”.

Regarding `O=C(Oc1ccccc1C(=O)O)c1ccccc1O`, the Potency result in [1], in test [2], in test [3], in test [4], in test [5] and in [6] was “inactive” in each case. Also, the Potency result in test [7], in [8], in test [9], in test [10], in test [14] and in test [11] was “inactive” throughout. Further, the Potency result in test [12] is “inactive”.

Take `CCOC(CN1CCN(CC(C)C(=O)c2ccccc2)CC1)c1ccccc1` (configuration not stated): the Potency result in [1], in test [2], in test [3], in test [4], in test [5] and in test [6] was “inactive” throughout. Also, the Potency entry in [7], in [8], in test [9], in [10], in test [14] and in test [11] was “inactive” throughout. Further, the Potency result in [12] is “inactive”.

For `C[C@@H](O)[C@H](N)C(=O)O`, the Potency entry in test [1], in [2], in test [3], in [4], in test [5] and in [13] was “inactive” in each case. For the same molecule, the Potency result in [7], in [8], in test [9], in [10], in test [14] and in test [11] was “inactive” each time. Also, the Potency result in test [12] was “inactive”.

For the molecule `CCCCCCCCCCCCCCCCCCOCC(O)CO` (configuration not stated), the Potency result in test [1], in [2], in [3], in test [4], in [5] and in [13] was “inactive” in each case. Besides, the Potency result in test [7], in test [8], in test [9], in test [10], in [11] and in test [12] was “inactive” throughout.

Turning to `CCCCOC(=O)c1ccc(O)cc1`, the Potency result in test [1], in test [2], in test [3], in test [4], in [5] and in test [7] was “inactive” in each case. Moreover, the Potency result in [8], in test [9], in [14], in test [11] and in [12] was “inactive” each time.

For `COc1ccc2cc1Oc1cc3c(cc1OC)CC[N+](C)(C)[C@H]3Cc1ccc(cc1)Oc1c(OC)c(OC)cc3c1[C@@H](C2)[N+](C)(C)CC3`, the Potency result in [1], in test [2], in test [3], in test [4], in test [5] and in test [13] was “inactive” throughout. The Potency result in test [8], in test [9], in test [10], in [14], in [11] and in test [12] was “inactive” in each case.

As for `Cc1cc2nc3c(=O)[nH]c(=O)nc-3n(C[C@H](O)[C@H](O)[C@H](O)CO)c2cc1C`, the Potency entry in [1], in test [2], in test [3], in [4], in test [5] and in test [6] was “inactive” throughout. Also, the Potency entry in test [7], in test [8], in [9], in test [10], in test [11] and in test [12] was “inactive” in each case.

As for `Nc1ccc(S(=O)(=O)Nc2nccs2)cc1`, the Potency result in [1], in [2], in test [3], in test [4], in test [5] and in [13] was “inactive” throughout. Also, the Potency result in [7], in test [8], in test [9], in test [10], in [11] and in test [12] was “inactive” each time.

Take `NS(=O)(=O)c1cc2c(cc1C(F)(F)F)NC(Cc1ccccc1)NS2(=O)=O` (configuration not stated): the Potency entry in test [1], in [2], in test [3], in test [4], in [5] and in test [6] was “inactive” throughout. The Potency entry in test [8], in [9], in test [10], in test [11] and in test [12] was “inactive” in each case.

Turning to `N[C@@H](CSCCCO)C(=O)O`, the Potency result in [1], in [2], in test [3], in test [4], in [5] and in test [13] was “inactive” throughout. Further, the Potency entry in test [7], in test [8], in test [9], in [10], in test [14] and in test [11] was “inactive” each time. Moreover, the Potency entry in test [12] is “inactive”.

Consider `Cc1cccc(C)c1NC(=O)CN(CC(=O)O)CC(=O)O`, for which the Potency entry in test [1], in test [2], in test [3], in test [4], in test [5] and in test [13] was “inactive” each time. The Potency result in [7], in test [8], in test [9], in test [10], in [14] and in [11] was “inactive” in each case. The Potency result in test [12] was “inactive”.

For `CN1[C@@H]2CC[C@H]1CC(OC(=O)C(O)c1ccccc1)C2` (some centres not stated), the Potency entry in test [1], in test [2], in [3], in test [4], in test [5] and in test [13] was “inactive” in each case. For the same molecule, the Potency entry in test [8], in [9], in test [10], in [14], in [11] and in test [12] was “inactive” each time.

As to `NCCNCCNCCNCCN`, the Potency entry in [1] is “inactive”. Further, the activity change, negative = inhibition in test [2] is -10.7% [at 9.2 µM]. The activity change, negative = cytotoxic was 6.7% [at 9.17 µM] in test [3]; 0.237% [at 9.22 µM] in [5]; 0.711% [at 9.22 µM] in [6]; -17.1% [at 9.22 µM] in test [13]; 7.77% [at 11.5 µM] in test [7]; 2.04% [at 9.22 µM] in test [8]. Besides, the activity change, negative = cytotoxic in [9] is -3.22% [at 9.22 µM]; in test [10] it was -19.8% [at 9.22 µM]; in test [14], -8.89% [at 11.4 µM]; in [11], 0.713% [at 9.22 µM]; in [12], -15.5% [at 9.22 µM].

Turning to `O=C(O)[C@H](O)c1ccccc1`, the Potency result in test [1], in [2], in [3], in test [4], in test [5] and in test [8] was “inactive” throughout. Also, the Potency entry in test [9], in test [10], in test [11] and in test [12] was “inactive” in each case.

For `Cc1ncc([N+](=O)[O-])n1CC(O)CCl` (configuration not stated), the Potency result in [1], in [2], in [3], in test [5], in test [6] and in test [7] was “inactive” each time. The Potency result in test [8], in test [9], in test [10], in test [14], in test [11] and in [12] was “inactive” throughout.

Turning to `Cc1cc2c(cc1S(N)(=O)=O)S(=O)(=O)CCC2`, the Potency result in test [1], in test [2], in test [3], in test [5], in test [13] and in test [7] was “inactive” throughout. Moreover, the Potency result in test [8], in test [9], in test [10], in test [11] and in test [12] was “inactive” in each case.

Take `CC[N+](CC)(CC)CCOc1ccc(/C=C/c2ccccc2)cc1`: the Potency entry in test [1], in test [2] and in [9] was “inactive” in each case. For the same molecule, the Potency in [3] was 21 µM (active); in test [6], 2.66 µM (active); in [13], 5.96 µM (active); in test [7] it was 15.5 µM (active); in test [10] it was 23.7 µM (active); in test [11], 13.3 µM (active).
